Over roughly 11,000 sequences, “log2 fold change” has its median near 0.00022; the highest 2% begin near 0.34. Some of the results follow.

The assay concerns the target GST-SBP-SLBP (stem-loop binding protein) (Homo sapiens, UniProt Q14493 1-270). Kind of assay: targeted RNA Bind-n-Seq; RBNS binding buffer: 25 mM Tris pH 7.5, 150 mM KCl, 3 mM MgCl2, 0.1% Tween, 0.5 mg/mL BSA, 1 mM DTT; 27 nM protein, 750 pM RNA pool; temperature not stated; high values mean tight binding. The note with it: protein: recombinant; tags: N-terminal GST and SBP (pGEX6P1-SBP); structured_RNA. A digest of the protocol: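 Read counts per sequence supply the binding signal, defined as the DEseq fold change on a binary-logarithm scale. These counts came from RNA of a designed, T7-transcribed oligo pool at 750 pM that bound 27 nM of GST-SBP-tagged protein, made in Rosetta(DE3) pLysS E. coli and glutathione-purified, in RBNS binding buffer. The bound RNA was reverse transcribed with a 10-nucleotide barcoded primer, PCR-amplified and sequenced on a MiSeq with 200-cycle paired-end reads, then processed with FLASH and HISAT2 and collapsed by barcode.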
Take “GGUCACGUCUCAAUCAACUCAUUAGAGGGGGGGAAAACCCCUUUGCCCUCAUCUUCAACAGCUCGCAGUCAAG”: the binding signal came out at 0.356 ± 0.431 log2 fold change. As for “GGUCACGUCUCAAUCAACUCAUUAGAGGGGGGGAAAACCCCUUUGCCCUCACCUUCAACAGCUCGCAGUCAAG”, the figure is 0.303 ± 0.392 log2 fold change; as for “GGUCACGUCUCAAUCAACUCAACAGAGGGGGGGAAAACCCCUUUACCCUCAUUUUCAACAGCUCGCAGUCAAG”, 0.422 ± 0.451 log2 fold change; as for “GGUCACGUCUCAAUCAACUCCAUAGAGGGGGGGAAAACCCCUUUACCCUCAUUUUCAACAGCUCGCAGUCAAG”, 0.342 ± 0.445 log2 fold change. Then “GGUCACGUCUCAAUCAACUCCAUAGAGGGGGGGAAAACCCCUUUGCCCUCAUUUUCAACAGCUCGCAGUCAAG”, with 0.381 ± 0.414 log2 fold change; and “GGUCACGUCUCAAUCAACUCCAUAGAGGGGGGGAAAACCCCUUUGCCCUCAAUUUCAACAGCUCGCAGUCAAG”, with 0.426 ± 0.447 log2 fold change; and “GGUCACGUCUCAAUCAACUCUUCAGAGGGGGGGAAAACCCCUUUGCCCUCAAUUUCAACAGCUCGCAGUCAAG”, with 0.337 ± 0.433 log2 fold change.

Take “GGUCACGUCUCAAUCAACUCUCCAGAGGGGGGGAAAACCCCUUUGCCCUCCAUUUCAACAGCUCGCAGUCAAG”: the binding signal turned out to be 0.536 ± 0.422 log2 fold change.

On to “GGUCACGUCUCAAUCAACUCCUACGAGGGGGGGAAAACCCCUUUACCCUCAUCAUCAACAGCUCGCAGUCAAG”, for which the binding signal is 0.348 ± 0.402 log2 fold change. As for “GGUCACGUCUCAAUCAACUCACACGAGGGGGGGAAAACCCCUUUACCCUCAUCCUCAACAGCUCGCAGUCAAG”, the figure is 0.453 ± 0.432 log2 fold change; as for “GGUCACGUCUCAAUCAACUCCUACGAGGGGGGGAAAACCCCUUUACCCUCAACCUCAACAGCUCGCAGUCAAG”, 0.619 ± 0.434 log2 fold change. Then “GGUCACGUCUCAAUCAACUCCUACGAGGGGGGGAAAACCCCUUUACCCUCAAAUUCAACAGCUCGCAGUCAAG”, with 0.442 ± 0.411 log2 fold change; and “GGUCACGUCUCAAUCAACUCCUACGAGGGGGGGAAAACCCCUUUACCCUCAUAAUCAACAGCUCGCAGUCAAG”, with 0.382 ± 0.421 log2 fold change.

Consider “GGUCACGUCUCAAUCAACUCAUGUCCAGGAGUUUACUCCUGCAAUCUCAACAGCUCGCAGUCAAG”, for which the binding signal was determined as 0.371 ± 0.281 log2 fold change. As for “GGUCACGUCUCAAUCAACUCAACUCCAGGAGUUUACUCCUGUAAUCUCAACAGCUCGCAGUCAAG”, the figure is 0.456 ± 0.227 log2 fold change; as for “GGUCACGUCUCAAUCAACUCUAGUCCAGGAGUUUACUCCUGUUUAUUCAACAGCUCGCAGUCAAG”, 0.313 ± 0.255 log2 fold change; as for “GGUCACGUCUCAAUCAACUCAAUCUCAGGAGUUUACUCCUGCAAAGUCAACAGCUCGCAGUCAAG”, 0.321 ± 0.217 log2 fold change.

In the case of “GGUCACGUCUCAAUCAACUCAUCUCCAGGAGUUUCCUCCUGCAUACUCAACAGCUCGCAGUCAAG”, the binding signal was 0.323 ± 0.222 log2 fold change. For the sequence “GGUCACGUCUCAAUCAACUCAGGUCCAGGAGUUUACUCCUGCAAAUUCAACAGCUCGCAGUCAAG”, the binding signal came to 0.356 ± 0.313 log2 fold change.

With “GGUCACGUCUCAAUCAACUCAGGUCCAGGAGUUUACUCCUGCAAUUUCAACAGCUCGCAGUCAAG”, the binding signal stood at 0.516 ± 0.297 log2 fold change. As for “GGUCACGUCUCAAUCAACUCAUCGCCAGGAGUUUACUCCUGCUAAUUCAACAGCUCGCAGUCAAG”, the figure is 0.301 ± 0.286 log2 fold change; as for “GGUCACGUCUCAAUCAACUCAAUUCCAGGAGUUUCCUCCUGCAUUUUCAACAGCUCGCAGUCAAG”, 0.321 ± 0.19 log2 fold change. As for “GGUCACGUCUCAAUCAACUCAUUCCCAGGAGUUUACUCCUGUAAUUUCAACAGCUCGCAGUCAAG”, the figure is 0.331 ± 0.233 log2 fold change; as for “GGUCACGUCUCAAUCAACUCUUCCCCAGGAGUUUACUCCUGCAUUUUCAACAGCUCGCAGUCAAG”, 0.302 ± 0.227 log2 fold change; as for “GGUCACGUCUCAAUCAACUCAUCUUCAGGAGUUUGCUCCUGCAAUCUCAACAGCUCGCAGUCAAG”, 0.328 ± 0.197 log2 fold change. Take “GGUCACGUCUCAAUCAACUCAAUCCCAGGAGUUUUCUCCUGCAAUGUCAACAGCUCGCAGUCAAG”: the binding signal was determined as 0.317 ± 0.214 log2 fold change. Turning to “GGUCACGUCUCAAUCAACUCAAGUCCAGGAGUUUUCUCCUGCAAAGUCAACAGCUCGCAGUCAAG”, the binding signal worked out at 0.447 ± 0.258 log2 fold change. As for “GGUCACGUCUCAAUCAACUCUUCUCCCAGGGAAAGCCCUGGCAAUUUCAACAGCUCGCAGUCAAG”, the figure is 0.428 ± 0.307 log2 fold change; as for “GGUCACGUCUCAAUCAACUCUUCUCCCAGGGAAAGCCCUGGUUAACUCAACAGCUCGCAGUCAAG”, 0.335 ± 0.269 log2 fold change; as for “GGUCACGUCUCAAUCAACUCUUCGCCCAGGGAAAGCCCUGGUUAUUUCAACAGCUCGCAGUCAAG”, 0.464 ± 0.319 log2 fold change. Then “GGUCACGUCUCAAUCAACUCUUCUCCCAGGGAAACCCCUGGUUAUUUCAACAGCUCGCAGUCAAG”, with 0.372 ± 0.273 log2 fold change; and “GGUCACGUCUCAAUCAACUCUAUCUCCAGGGAAAUCCCUGGUAAACUCAACAGCUCGCAGUCAAG”, with 0.306 ± 0.25 log2 fold change; and “GGUCACGUCUCAAUCAACUCAAUCUCCAGGGAAAACCCUGGCAAUGUCAACAGCUCGCAGUCAAG”, with 0.578 ± 0.314 log2 fold change. Then “GGUCACGUCUCAAUCAACUCAAUCUCCAGGGAAAGCCCUGGCAAUGUCAACAGCUCGCAGUCAAG”, with 0.309 ± 0.299 log2 fold change.

As for “GGUCACGUCUCAAUCAACUCUAUCUCCAGGGAAAUCCCUGGCAAUGUCAACAGCUCGCAGUCAAG”, the binding signal was determined as 0.418 ± 0.298 log2 fold change.

Take “GGUCACGUCUCAAUCAACUCAGUCUCCAGGGAAAUCCCUGGUAUUUUCAACAGCUCGCAGUCAAG”: the binding signal is 0.347 ± 0.308 log2 fold change. As for “GGUCACGUCUCAAUCAACUCAGUCUCCAGGGAAAUCCCUGGCAAUCUCAACAGCUCGCAGUCAAG”, the figure is 0.4 ± 0.338 log2 fold change. As for “GGUCACGUCUCAAUCAACUCUUUCUCCAGGGAAAUCCCUGGCUAUCUCAACAGCUCGCAGUCAAG”, the figure is 0.375 ± 0.236 log2 fold change; as for “GGUCACGUCUCAAUCAACUCAUUUUCCAGGGAAACCCCUGGCUAAUUCAACAGCUCGCAGUCAAG”, 0.348 ± 0.267 log2 fold change; as for “GGUCACGUCUCAAUCAACUCUUCCCCCAGGGAAACCCCUGGCUAAUUCAACAGCUCGCAGUCAAG”, 0.313 ± 0.254 log2 fold change. Then “GGUCACGUCUCAAUCAACUCAUUCGCCAGGGAAACCCCUGGGUAUUUCAACAGCUCGCAGUCAAG”, with 0.329 ± 0.31 log2 fold change; and “GGUCACGUCUCAAUCAACUCAUUCCCCAGGGAAACCCCUGGCUAACUCAACAGCUCGCAGUCAAG”, with 0.341 ± 0.323 log2 fold change; and “GGUCACGUCUCAAUCAACUCAUCUUCCAGGGAAAACCCUGGCUAAUUCAACAGCUCGCAGUCAAG”, with 0.36 ± 0.265 log2 fold change.

On to “GGUCACGUCUCAAUCAACUCAUACGAGGGGGGGAAAACCCCUUUACCCUCAAACUCAACAGCUCGCAGUCAAG”, for which the binding signal was 0.382 ± 0.399 log2 fold change.
